Sampled rows, rich in hits. Any-hit rate of the full collection: about 1.3%.
GALK inh = blocks human galactokinase activity | P51570 | Purified GALK, Kinase-Glo residual ATP luminescence | Potency, µM (titrated, usually from 57.5 µM), actives largely listed as inhibitors | 0.007% of 270,000 active | AID 1868
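The enzyme phosphorylates galactose (100 uM) using ATP (35 uM); inhibition is detected as higher residual ATP, quantified by bioluminescence after 1 h reaction at room temperature, pH 8.0.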
mIDH1 inhibitor = blocks human mutant IDH1 R132H enzyme. IDH1-R132H enzyme, NADPH consumption, diaphorase/resazurin fluorescence. O75874. Potency, µM (titrated, usually from 76.6 µM), most hits filed as inhibitors. 0.093% of 390,000 active; further: nearly all actives have a fitted effect of over 65% in size
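IDH1-R132H (0.5 ug/mL dispensed) in pH 7.5 Tris buffer was preincubated 30 min with compound, then given a substrate mix of 0.016 mM NADPH and 2 mM alpha-KG for 80 min at room temperature; remaining NADPH was read by diaphorase/resazurin fluorescence.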
TrxR1 substrate = substrates of rat thioredoxin reductase 1 | AID 588456 | Potency, µM (highest dose often 114 µM) | 0.01% of 390,000 active | purified TrxR1 substrate turnover, NADPH consumption readout; further: nearly all actives have a fitted effect of over 50% in size
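Rat TrxR1, dispensed at 90 nM, was prereduced with 400 uM NADPH (final) for 5 min at ~22 deg C, then incubated with compound 15 min before 400 uM selenite. A first-read NADPH fluorescence drop versus no-compound background flagged substrates.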
PKM2 activator = activators of human pyruvate kinase M2 | P14618 | purified PKM2, Kinase-Glo ATP luminescence, activation; response scale: 0% is enzyme alone, no compound | Potency, µM (top dose mostly 57.5 µM), most hits filed as activators | 0.34% of 260,000 active | AID 1631; further: nearly all actives have a fitted effect of over 55% in size
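hPK-M2, >95% pure; 0.1 mM ADP / 0.5 mM PEP final; imidazole pH7.2 buffer w/ 7 mM MgCl2, 50 mM KCl; 1 h RT; Kinase-Glo lum. Intermediate enzyme activity for dual inhibitor/activator qHTS.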
TrxR1 inh-1 = rat TrxR1 inhibition; O89049; recombinant rTrxR1, NADPH fluorescence consumption, selenite substrate; Potency, µM (doses to about 114 µM), most hits filed as inhibitors; 1% of 390,000 active; AID 588453; further: nearly all actives have a fitted effect of over 65% in size
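Rat TrxR1 (90 nM in the dispensed reagent) was pre-reduced with 400 uM NADPH for 5 min at room temperature, then incubated with compound for 15 min. After 400 uM selenite was added, NADPH fluorescence (Ex 340/Em 450 nm) was followed for 8 min.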
Apoferritin bind = binds horse apoferritin like a general anesthetic | P02791 | apoferritin/1-aminoanthracene competitive binding, fluorescence | Potency, µM (highest dose often 77.5 µM), hits mostly inhibitors | 0.074% of 350,000 active | AID 485281; further: nearly all actives have a fitted effect of over 20% in size
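Probe: 1-aminoanthracene (50% saturated, PBS). Protein: horse-spleen apoferritin, 10 uM. Incubation: 10 min, room temperature. Detection: 380 nm excitation, 535 nm emission. Analysis: normalized response, four-parameter Hill.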
HeLa tox = reduces HeLa cell viability in PKM2 activator counter-screen | shares compounds with PKM2 activator | HeLa viability, CellTiter-Glo ATP luminescence, 24 h | activity change, negative = cytotoxicity, % at 57.5 µM | 230 tested, under 10 active | AID 1898
TRb-SRC2 inh = TRb-SRC2 (human) interaction inhibition | AlphaScreen TRb LBD-SRC2 peptide binding, luminescence | Potency, µM | shares compounds with TrxR1 inh-1 | 50% of 30 active | AID 2444; calls by dose curve
Target sequence (P10828 whole entry, looked up, the tested form may be a part): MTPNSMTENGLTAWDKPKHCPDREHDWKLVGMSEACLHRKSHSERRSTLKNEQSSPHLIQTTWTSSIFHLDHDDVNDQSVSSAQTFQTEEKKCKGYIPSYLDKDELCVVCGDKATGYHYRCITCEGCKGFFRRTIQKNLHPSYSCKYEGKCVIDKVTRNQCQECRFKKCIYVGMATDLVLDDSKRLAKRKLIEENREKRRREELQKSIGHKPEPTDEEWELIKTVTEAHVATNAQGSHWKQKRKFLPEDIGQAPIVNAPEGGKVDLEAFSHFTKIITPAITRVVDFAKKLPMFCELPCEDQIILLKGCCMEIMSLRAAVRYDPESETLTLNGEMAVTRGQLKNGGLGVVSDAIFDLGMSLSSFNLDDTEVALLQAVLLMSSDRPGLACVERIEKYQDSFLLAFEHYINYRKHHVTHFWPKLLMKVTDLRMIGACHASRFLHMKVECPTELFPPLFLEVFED
HepG2 viability = reduces HepG2 viability in TRb-SRC2 counter-screen; shares compounds with TrxR1 inh-1; HepG2 viability, ATP luminescence (CellTiter-Glo), 72 h; Potency, µM; 50% of 40 active; AID 2447; calls by dose curve
AR SRC2 FP = AR-SRC2 (human) interaction inhibition, selectivity | shares compounds with TrxR1 inh-1 | AR-LBD Tx-SRC2-3 fluorescence polarization, 3 h | calls only | 25 tested, under 10 active | AID 2448; call rule not given here
PPARg-DRIP2 inh = selectivity of TRb-SRC2 inhibitors: human PPARgamma coactivator binding inhibition; shares compounds with TrxR1 inh-1; PPARg LBD / Texas Red DRIP-2 peptide, fluorescence polarization, 3 h; Potency, µM; 25 tested, under 10 active; calls by dose curve
VDR-SRC2 FP sel = selectivity of TRb-SRC2 inhibitors: human vitamin D receptor-SRC2 inhibition; shares compounds with TrxR1 inh-1; VDR LBD/SRC2-3 peptide, fluorescence polarization, 3 h; Potency, µM; 25 tested, under 10 active; AID 2455; calls by dose curve
GR inh = counter-screen for TrxR1 inhibitors: human glutathione reductase inhibition. purified GR, DTNB reduction absorbance 405 nm kinetic. activity change, negative = inhibition, % at 57.1 µM. shares compounds with TrxR1 inh-1. 55 tested, under 10 active
TrxR1 inh-2 = validation of rat thioredoxin reductase 1 inhibitors | recombinant TrxR1, NADPH fluorescence consumption, selenite substrate | shares compounds with TrxR1 inh-1 | 50% of 55 active | AID 652023 | Potency, µM, most hits filed as inhibitors
TrxR1 insulin = TrxR1 inhibition in insulin mechanism assay; shares compounds with TrxR1 inh-1; TrxR1 Trx-coupled insulin reduction, NADPH absorbance 340 nm; Potency, µM; 20% of 55 active; AID 652037;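 active means compounds with a measured potency under 100 micromolar; inconclusive means filed, but no rule given; inactive means potency at or above that, or unmeasurable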
TrxR1 inh-3 = blocks rat TrxR1 reduction of DTNB. shares compounds with TrxR1 inh-1. purified TrxR1, DTNB reduction, A412. Potency, µM. 90% of 55 active;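 active means a half-inhibiting concentration could be measured and was below 100 µM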
Each line names hits and unclear results; the compound was inactive in the other large screens (follow-up assays come after a bar, where shown). Unless noted, the call rests on the fitted dose curve; in most records, active means well fitted curve in the direction sought with a large enough effect; inconclusive means small, poorly fitted or top-dose-only effect, or another doubt; inactive means no such curve, though single readings can be large; an effect the other way counts as inactive or inconclusive.

Cc1cc2c(s1)c1c(n2C)C(=O)N(Cc2ccccc2F)C1	none (no result: GALK inh, mIDH1 inhibitor, TrxR1 substrate, PKM2 activator, TrxR1 inh-1, Apoferritin bind) | HeLa tox inactive
O=C(COC(=O)c1ccc(Cl)c([N+](=O)[O-])c1)NC1C2CC3CC(C2)CC1C3 (configuration not stated)	none (no result: GALK inh, mIDH1 inhibitor, TrxR1 substrate, PKM2 activator, TrxR1 inh-1, Apoferritin bind) | TRb-SRC2 inh inactive | HepG2 viability inactive | AR SRC2 FP inactive | PPARg-DRIP2 inh inactive | VDR-SRC2 FP sel inactive
O=C(Nc1cc(C(F)(F)F)ccc1N1CCOCC1)c1ccc(F)cc1	none
O=C(Nc1ccccc1)c1ccc2nc(-c3ccco3)c(-c3ccco3)nc2c1	TrxR1 inh-1 3.98µM | GR inh inactive | TrxR1 inh-2 3.77 | TrxR1 insulin inactive | TrxR1 inh-3 1.61µM
CCN1CCN(C(c2ccc(Cl)cc2)c2c(O)cc(C)n(CCOC)c2=O)CC1 (configuration not stated)	TrxR1 inh-1 inconclusive (no result: GALK inh, PKM2 activator)
O=C(C1=C(O)C(=O)N(CCN2CCOCC2)C1c1ccc(Br)cc1)c1cc2ccccc2o1 (configuration not stated)	Apoferritin bind inconclusive (no result: PKM2 activator)
CCC(Oc1ccccc1)C(=O)Nc1ncc([N+](=O)[O-])s1 (configuration not stated)	none
O=c1c(Cc2ccc(Cl)cc2)c(O)ccn1Cc1ccncc1	PKM2 activator 8.9µM | HeLa tox inactive
COc1cc(/C=C/c2ccc3ccccc3n2)cc(OC)c1OC	none (no result: GALK inh, mIDH1 inhibitor, PKM2 activator, Apoferritin bind)
O=C(COC(=O)c1ccc(F)c([N+](=O)[O-])c1)NC1C2CC3CC(C2)CC1C3 (configuration not stated)	none (no result: GALK inh, mIDH1 inhibitor, TrxR1 substrate, PKM2 activator, TrxR1 inh-1, Apoferritin bind) | TRb-SRC2 inh 8.7µM | HepG2 viability inconclusive | AR SRC2 FP inactive | PPARg-DRIP2 inh inactive | VDR-SRC2 FP sel inactive
Cn1c2ccccc2c2nnc(SC3CCOC3=O)nc21 (configuration not stated)	PKM2 activator 14µM | HeLa tox inactive
O=C(COC(=O)c1cccc([N+](=O)[O-])c1Cl)NC1C2CC3CC(C2)CC1C3 (configuration not stated)	none (no result: GALK inh, mIDH1 inhibitor, TrxR1 substrate, PKM2 activator, TrxR1 inh-1, Apoferritin bind) | TRb-SRC2 inh 44µM | HepG2 viability inactive | AR SRC2 FP inactive | PPARg-DRIP2 inh inactive | VDR-SRC2 FP sel inactive
COc1cccc(S(=O)(=O)Nc2ccc(C(=O)N3CCN(C(=O)c4ccco4)CC3)cc2)c1	PKM2 activator 1.4µM | HeLa tox inactive

Compound activity: PubChem, National Center for Advancing Translational Sciences (NCATS)
